NS1 function inh – blocks influenza NS1 protein function; Potency, µM (titrated, usually from 46.1 µM), inactives show at the top dose activity, positive = more growth; hit rate 0.4% among 270,000; AID 2326; calls by dose curve; further: potency means the concentration at half of the fitted maximal effect; actives are rising curves; nearly all actives have a fitted effect of over 50% in size
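OD600 was taken as the measure of yeast growth restored by compound in an NS1-expressing S. cerevisiae strain. Cells had been washed out of glucose medium and diluted 1:100 into galactose -URA medium, pH 6.0.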
Giardia FBPA inh-1 – Giardia lamblia aldolase inhibition | hit rate 0.71% among 290,000 | A8B2U2 | AID 2451 | purified Giardia FBPA | Potency, µM (titrated, usually from 59.6 µM), for the others: top-dose activity, negative = inhibition, most hits filed as inhibitors; further: potency means the concentration at half of the fitted maximal effect; on the % scale 0 is the no-effect control and ±100 the full control effect; nearly all actives have a fitted effect of over 55% in size
Target sequence (A8B2U2 whole entry, looked up): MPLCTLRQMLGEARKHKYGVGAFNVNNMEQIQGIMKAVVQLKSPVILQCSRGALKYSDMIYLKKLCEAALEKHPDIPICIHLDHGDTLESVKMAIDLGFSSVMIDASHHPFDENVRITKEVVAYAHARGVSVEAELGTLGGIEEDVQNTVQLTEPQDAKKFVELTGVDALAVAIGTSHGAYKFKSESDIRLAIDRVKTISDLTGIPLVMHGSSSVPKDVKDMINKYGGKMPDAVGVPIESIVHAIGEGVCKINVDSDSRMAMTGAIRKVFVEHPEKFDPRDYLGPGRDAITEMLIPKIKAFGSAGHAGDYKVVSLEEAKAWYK
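Giardia FBPA (40 nM reagent) was preincubated 10 min at RT with compound (up to 57.5 uM final), then substrate plus GAPDH/TPI/NAD/arsenate coupling system with diaphorase/resazurin was added; resorufin fluorescence (525/598 nm) was read after 20 min.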
CHX counter – counter-screen hit for Shiga toxin inhibitors, cycloheximide; cell reporter, cycloheximide protein synthesis inhibition counterscreen; max response, %; hit rate 12% among 300,000; in the data active means max response mostly above about 13%, no sharp cut-off; inactive means mostly below about 14%; further: read at 38.3 µM for the half of the compounds with a filed dose; 0% is about no effect
Shiga toxin inh – inhibitors of Shiga toxin in Vero cells. inhibition, % at 38.7 µM. AID 2315. Vero cells, Shiga toxin protein synthesis inhibition reporter. hit rate 9.2% among 290,000; in the data active means inhibition mostly above about 28%, no sharp cut-off; inactive means mostly below about 43%; further: 0% is about no effect
Pf growth 48h – P. falciparum growth inhibition at 48 hours (one generation) | Potency, µM (highest dose often 28.7 µM), inactives show top-dose activity change, negative = inhibition, actives largely listed as inhibitors | P. falciparum luciferase growth in erythrocytes, 48 h | hit rate 5.9% among 310,000 | AID 504832; further: potency means the concentration at half of the fitted maximal effect; on the % scale 0 is the no-effect control and ±100 the full control effect
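Luciferase-expressing parasites in RBCs, 2% Hct / 0.1% parasitemia final; RPMI 1640 + 0.5% Albumax; 37 C, 5% CO2, one generation; luminescence read-out, lower signal = inhibition.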
Pf growth 96h – P. falciparum growth inhibition at 96 hours. AID 504834. hit rate 6.9% among 320,000. P. falciparum luciferase reporter growth, 96 h. Potency, µM (doses to about 28.7 µM), for the others: top-dose activity change, negative = inhibition, actives largely listed as inhibitors; further: potency means the concentration at half of the fitted maximal effect; on the % scale 0 is the no-effect control and ±100 the full control effect
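P. falciparum expressing integrated firefly luciferase, in erythrocytes at 2% hematocrit, 0.05% parasitemia, incubated with compounds 96 h at 37 C, 5% CO2. Growth inhibition read as loss of luminescence; two-generation exposure targets delayed-death apicoplast inhibitors.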
Giardia growth – Giardia lamblia growth inhibition; hit rate 5% among 1,500; Giardia lamblia trophozoite growth inhibition; Potency, µM (top dose mostly 57.5 µM), for the others: at the highest dose activity change, negative = inhibition, usual class: inhibitors; AID 2785; shares compounds with Giardia FBPA inh-1;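 further: potency means the concentration at half of the fitted maximal effect; trophozoites exposed to compound for 48 h at 37 °C; on the % scale 0 is the no-effect control and ±100 the full control effect; nearly all actives have a fitted effect of over 70% in size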
Mammalian tox – toxic to mammalian cells in Giardia aldolase counter-screen; shares compounds with Giardia FBPA inh-1; mammalian cell viability counter-screen, qHTS; Potency, µM (highest dose often 57.5 µM), for inactives: at the highest dose viability change, negative = toxicity, usual class: inhibitors; hit rate 4% among 1,500; AID 2786;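 further: Chinese hamster ovary cells used as mammalian cytotoxicity surrogate; viability measured as cellular ATP by luminescence; potency means the concentration at half of the fitted maximal effect; compound exposure lasted 48 h before reading; on the % scale 0 is the no-effect control and ±100 the full control effect; nearly all actives have a fitted effect of over 60% in size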
Giardia FBPA inh-2 – confirmation of Giardia fructose-bisphosphate aldolase inhibitors; shares compounds with Giardia FBPA inh-1; Potency, µM (titrated, usually from 57.5 µM), for the others: top-dose activity change, negative = inhibition, most hits filed as inhibitors; purified Giardia aldolase enzyme activity, qHTS; hit rate 5% among 1,500; further: potency means the concentration at half of the fitted maximal effect; on the % scale 0 is the no-effect control and ±100 the full control effect; nearly all actives have a fitted effect of over 45% in size
Rabbit FBPA inh – rabbit FBP aldolase inhibition by Giardia aldolase hits; Potency, µM (doses to about 57.5 µM), for the others: at the highest dose activity, negative = inhibition, actives largely listed as inhibitors; Rabbit muscle FBPA enzyme inhibition, selectivity counter-screen; hit rate 4% among 1,500; shares compounds with Giardia FBPA inh-1; further: potency means the concentration at half of the fitted maximal effect; on the % scale 0 is the no-effect control and ±100 the full control effect; nearly all actives have a fitted effect of over 60% in size
Target sequence (P00883 whole entry, looked up): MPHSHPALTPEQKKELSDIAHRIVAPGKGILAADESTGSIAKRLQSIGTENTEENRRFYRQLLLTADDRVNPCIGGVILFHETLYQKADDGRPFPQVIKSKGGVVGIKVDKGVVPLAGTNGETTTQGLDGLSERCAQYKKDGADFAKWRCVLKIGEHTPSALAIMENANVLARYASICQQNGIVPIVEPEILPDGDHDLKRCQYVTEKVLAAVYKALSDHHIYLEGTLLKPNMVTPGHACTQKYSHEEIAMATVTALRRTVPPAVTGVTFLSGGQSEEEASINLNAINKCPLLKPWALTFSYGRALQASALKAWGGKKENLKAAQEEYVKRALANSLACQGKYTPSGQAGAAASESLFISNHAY
GAPDH counter – counter-screen for Giardia aldolase inhibitors: GAPDH coupling enzyme; shares compounds with Giardia FBPA inh-1; GAPDH coupling enzyme counterscreen, biochemical, qHTS; Potency, µM (highest dose often 57.5 µM), for the others: at the top dose activity change, negative = inhibition, most hits filed as inhibitors; hit rate 6% among 1,500; AID 2795; further: potency means the concentration at half of the fitted maximal effect; on the % scale 0 is the no-effect control and ±100 the full control effect; nearly all actives have a fitted effect of over 55% in size
An asterisk follows results filed as active; u = inconclusive; x = not tested or not shown; [ ] = remark or other dose. This is a sample that favours compounds with a hit; in the whole collection about 21% have one here. Unless noted, the call rests on the fitted dose curve; in most records, active means well fitted curve in the direction sought with a large enough effect; inconclusive means small, poorly fitted or top-dose-only effect, or another doubt; inactive means no such curve, though single readings can be large; an effect the other way counts as inactive or inconclusive.

SMILES | NS1 function inh | Giardia FBPA inh-1 | CHX counter | Shiga toxin inh | Pf growth 48h | Pf growth 96h | Giardia growth | Mammalian tox | Giardia FBPA inh-2 | Rabbit FBPA inh | GAPDH counter
Cn1cc(Br)c(C(=O)NC(=S)Nc2ccc(S(N)(=O)=O)cc2)n1 | 3% | 16µM* | -4 | -9 | 7% | 4% | -26% | 10% | 3% | 9% | 12%
Cc1cc(C)n(CC(=O)O)c(=O)c1[N+](=O)[O-] | x | 7.9µM* | 4 | 16 | 8% | 49%[5.75 µM] | -25% | 19% | -9% | -4% | 5%
c1cc2c(cc1NC1CCCCCC1)OCO2 | 1% | 25µM* | 16* | 11 | 1% | u | 98% | -6% | 7.1µM* | u | -30%
CN(C)S(=O)(=O)c1cccc(C(=O)NC(=S)N(CCC#N)Cc2cccnc2)c1 | x | 5.6µM* | -4 | 3 | 5% | 12% | 6%[38.3 µM] | -6% | 4% | 2% | -6%
CCN1CCN(CCCN(Cc2ccco2)C(=S)Nc2cc(Cl)ccc2C)CC1 | -5% | 16µM* | -3 | -10 | u | u | u | -9% | -4% | 7% | 10%
Cn1ncc(Br)c1C(=O)N/N=C/c1cccc(OC2CSC2)c1 | -11% | u | 4 | 26* | -8% | -47% | -1%[38.3 µM] | -6% | 32µM* | 35µM* | 35µM*
CSc1ccc(-c2sc(Nc3ccccc3)n[n+]2-c2ccccc2)cc1 | -1% | 25µM* | 36* | 53* | u | 1.9µM* | -28% | -24% | -1% | 9% | 2%
CCN(CC)CC(=O)Nc1cc(N(C)C)nc2ccccc12 | 1% | 5.6µM* | -2 | -9 | -3% | 3% | u | -1% | 5% | 5% | 15%
Cc1cnc(CNc2nc(-c3ccccc3Cl)nc3ccccc23)cn1 | x | -4% | x | x | x | x | x | x | x | x | x
Cc1ccc2cn[nH]c2c1[N+](=O)[O-] | x | -5% | -5 | -9 | -7% | 29% | x | x | x | x | x
CCCn1cnc2c(=S)nc(N)[nH]c21 | 4% | 4.5µM* | 1 | -8 | u | -22% | 2%[38.3 µM] | -2% | u | 2% | -15%
C=CCNC(=S)NS(=O)(=O)c1cccs1 | x | 5.6µM* | -6 | 13 | -4% | 3% | -13%[38.3 µM] | 10% | -14% | 10% | -1%
NC(=O)c1cccc2c1-c1ccccc1/C2=N/NC(N)=S | 4% | 11µM* | -1 | -5 | 20% | 87% | -23% | -28% | -3% | 0% | 9%
COc1cc(C(=O)Nc2scc(-c3ccccc3)c2C(=O)O)cc(OC)c1OC | 4% | -12% | -2 | x | 15% | -13% | x | x | x | x | x
CCCNC(=O)OC[C@@H]1O[C@H](CCO/N=C(\C)CCN2CCc3nc(-c4ccccc4)c(-c4ccccc4)cc3C2)C=C[C@@H]1Oc1ccc(OC)cc1 | x | 1%[12.9 µM] | x | x | x | x | x | x | x | x | x
O=C(Nc1ccc(NC(=O)c2cccnc2)cc1)c1ccccc1 | 0% | x | 1 | 17 | 30% | -26% | x | x | x | x | x
CCOC(=O)N1CCN(c2nc3ccc(C(=O)c4ccccc4)cc3n3cnnc23)CC1 | 9% | 1% | 1 | 13 | u | u | x | x | x | x | x
S=C1NCCOCCNC(=S)NCCOCCOCCOCCN1 | 9% | 4.5µM* | -2 | -1 | -4% | 19% | -21%[38.3 µM] | -1% | 7% | 5% | 1%
NC(=O)C1CCN(Cc2nc(-c3cccs3)no2)CC1 | 1% | 3% | 10 | 5 | 21% | 25% | x | x | x | x | x
CC(=O)Nc1ccc(-c2sc(Nc3cccc4ccccc34)n[n+]2-c2ccccc2)cc1 | 29% | 16µM* | -2 | -3 | 35% | 41% | 32% | 6% | 7% | 3% | 13%
CCn1nc(C(=O)NC2=NCCS2)c2ccccc2c1=O | -5% | -1% | -1 | -11 | x | u | x | x | x | x | x
COCCNC(=O)CSc1nc2cc(OC)c(OC)cc2c(=O)n1CCC1=CCCCC1 | u | 0% | -1 | -7 | 15% | 58% | x | x | x | x | x
COc1ccc(-c2coc3c(CN4CCOCC4)c(O)ccc3c2=O)cc1 | -11% | 2% | -2 | -3 | u | u | x | x | x | x | x
CCCCCCCCCCCC(=O)N(CCO)CCO | x | x | x | x | 8% | 4% | x | x | x | x | x
Cc1nnc(SCC2=C(C(=O)O)N3C(=O)C(NC(=O)c4cccc(F)c4F)C3SC2)s1 (stereo unspecified) | x | 14µM* | 13 | -10 | -3% | 19% | 5%[10.4 µM] | -6% | 1% | -6% | 6%
SMILES | NS1 function inh | Giardia FBPA inh-1 | CHX counter | Shiga toxin inh | Pf growth 48h | Pf growth 96h | Giardia growth | Mammalian tox | Giardia FBPA inh-2 | Rabbit FBPA inh | GAPDH counter
CO[C@H]1COC(=O)C/C=C\[C@@H](C)COC(=O)[C@H]2CCCN2C(=O)C/C=C\[C@H]1C | x | 0%[12.9 µM] | x | x | x | x | x | x | x | x | x
Cc1cccc(C(=O)OCCN2CCOCC2)c1 | 25% | 14µM* | 26* | 41* | 38% | -21% | u | 2% | 3% | 9% | 9%
CC(C)(C)NC(=S)/N=C(\N)N[N+](=O)[O-] | x | 16µM* | -3 | -3 | u | -32%[5.75 µM] | 30% | 14% | 14% | 14% | 14%
CN(CCC(=O)O)S(=O)(=O)c1ccccc1 | -2% | x | x | x | x | x | x | x | x | x | x
CCOc1ccc(OCC)c(NC(=O)CN2CCN(CC(=O)NC(C)C)CC2)c1 | 2% | 32µM* | -4 | -16 | -53% | 13µM* | 25% | -12% | -1% | 2% | 8%
CCCc1nn(C)c(C(=O)Nc2ccc(C(C)(C)C)cc2)c1Cl | -4% | -8% | -1 | 5 | -25% | u | x | x | x | x | x
Cc1o[nH]c(=O)c1CC[C@H](N)C(=O)O | x | -21% | x | x | x | x | x | x | x | x | x

Screens as filed in PubChem.
